In all, about 340,000 compounds went through this assay and about 2,100 (0.62%) were called active. These entries were drawn from the full list. Potency and affinity values are given separately. A number with no mark means an inactive call.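 The calls were made as follows: active = first-screen hits whose inhibition reached a set limit at any dose in the follow-up dose series; inconclusive = inhibition above the set first-screen limit but never retested; inactive = the rest.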

Chain of Rac GTPase-activating protein 1 (Homo sapiens) (Q9H0H5 whole entry, looked up): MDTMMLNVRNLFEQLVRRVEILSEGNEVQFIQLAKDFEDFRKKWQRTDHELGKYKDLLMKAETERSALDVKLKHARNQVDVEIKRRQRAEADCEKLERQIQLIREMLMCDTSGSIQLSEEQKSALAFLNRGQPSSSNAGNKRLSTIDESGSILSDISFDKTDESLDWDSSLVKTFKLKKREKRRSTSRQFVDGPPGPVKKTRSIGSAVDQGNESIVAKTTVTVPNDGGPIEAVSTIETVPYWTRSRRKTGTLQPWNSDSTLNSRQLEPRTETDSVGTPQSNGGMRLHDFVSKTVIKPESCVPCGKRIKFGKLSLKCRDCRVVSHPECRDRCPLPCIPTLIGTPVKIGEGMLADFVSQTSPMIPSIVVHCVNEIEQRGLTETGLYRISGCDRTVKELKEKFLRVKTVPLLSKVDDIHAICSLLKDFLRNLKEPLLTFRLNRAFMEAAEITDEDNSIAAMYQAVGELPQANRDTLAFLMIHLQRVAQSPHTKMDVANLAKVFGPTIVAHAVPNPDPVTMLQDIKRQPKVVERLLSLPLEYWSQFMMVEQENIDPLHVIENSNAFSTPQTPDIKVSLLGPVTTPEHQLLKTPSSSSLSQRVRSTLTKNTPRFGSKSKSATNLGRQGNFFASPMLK

This assay concerns the target Rac GTPase-activating protein 1 (Homo sapiens) (UniProt Q9H0H5). As to the kind of experiment: blockers of MgcRacGAP-driven Rac1 GTP hydrolysis – biochemical, ADP Hunter fluorescence, primary and confirmatory, confirmation (AID 624330).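 Also: fluorescence reports GDP produced by GAP-driven GTP hydrolysis.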 The settings on record: MgcRacGAP-stimulated Rac1 GTP hydrolysis, at 30 µM, hits give high values, GST-tagged Rac1 F28L mutant substrate.
Turning to `COc1ccc(-c2noc(CCC(=O)NCCCN3CCC(C)CC3)n2)cc1`, the inhibition (in general, the change of the read-out against control, counted positive when it falls) is 8.68%.

As for `O=C(COc1ccc(S(=O)(=O)N2CCCC2)cc1)N1CCN(c2ccccc2F)CC1`, the inhibition was 3.38%.

On to `CCN(Cc1ccncc1)C(=O)c1ccc2c(c1)S(=O)(=O)c1ccccc1C2=O`, for which the inhibition was -39.1%.

For the compound `CCOc1cc(/C=C2\C(=N)N3N=C(S(=O)(=O)CC)SC3=NC2=O)ccc1OC(=O)c1ccco1`, the inhibition is 26.5%.

`CCOc1cc(/C=C2\C(=N)N3N=C(S(C)(=O)=O)SC3=NC2=O)ccc1OCCOc1cccc(OC)c1`: the inhibition was 12.1%.

In the case of `CCCC1=NN2C(=N)/C(=C\c3ccc(SCc4ccco4)o3)C(=O)N=C2S1`, the inhibition is 60.1%.

Regarding `CC1=CN2C(=N)/C(=C/c3ccco3)C(=O)N=C2S1`, the inhibition is 5.23%.

Turning to `CCS(=O)(=O)C1=NN2C(=N)/C(=C\c3ccc(OC(=O)c4ccco4)c(OC)c3)C(=O)N=C2S1`, the inhibition is 30.5%.

For `CCC1=NN2C(=N)/C(=C\c3ccc(SCc4ccco4)o3)C(=O)N=C2S1`, the inhibition was 45.8%.

For the compound `COc1cc(/C=C2/C(=N)N3C=CSC3=NC2=O)ccc1OCCCOc1cc(C)ccc1C`, the inhibition is 4.39%.

Turning to `C=CCOc1ccc(/C=C2\C(=N)N3N=C(S(=O)(=O)CC)SC3=NC2=O)cc1OC`, the inhibition was -6.72%.

As for `CCC(=O)Nc1cc(-c2nn(C)c(=O)c3ccccc23)ccc1N1CCOCC1`, the inhibition is 1.97%.

Turning to `Cc1csc(SC(C)C(=O)NCc2ccc3c(c2)OCO3)n1` (stereo unspecified), the inhibition was 6%.

Regarding `Cc1ncc(C[n+]2csc(CCOC(=O)C34CC5CC(CC(C5)C3)C4)c2C)c(N)n1`, the inhibition is 1.84%.

With `CCOc1ccccc1OCC(=O)Nc1cc(S(=O)(=O)N2CCCCC2)ccc1OC`, the inhibition was 10.7%.

As for `Cn1c(Cc2ccccc2)nnc1SCc1nc2ccccc2c(=O)[nH]1`, the inhibition was 0.95%.

On to `COCC(=O)N1CCC(Oc2ccc(C(=O)N(C)Cc3nccs3)cc2)CC1`, for which the inhibition was 3.05%.

In the case of `CSc1ccccc1NC(=O)c1cccc(S(=O)(=O)N2CCN(C)CC2)c1`, the inhibition is 2.55%.

With `C[C@H]1CCCCO[C@@H](CN(C)S(=O)(=O)c2ccc(F)cc2)[C@@H](C)CN([C@@H](C)CO)C(=O)c2cc(NC(=O)Nc3ccc4c(c3)OCO4)ccc2O1`, the inhibition is 9.48%.

For `CCN(CC)CCCNC(=S)N1CCn2c(nc3ccccc32)C1`, the inhibition is 6.61%.

In the case of `O=C(NCC1CCCO1)c1cc([N+](=O)[O-])ccc1Cl` (stereo unspecified), the inhibition is 2.41%.

With `O=C(CC1CCCC1)NNC(=O)c1ccc(Br)cc1`, the inhibition was 10.1%.

`CC1=NOC(=O)/C1=C\c1ccc(-c2cccc(Cl)c2)o1`: the inhibition is 12.5%.

On to `CC1=NN(c2ccc(Br)cc2)C(=O)/C1=C/c1ccc(-c2ccccc2C(=O)O)o1`, for which the inhibition was 7.93%.

For `CC1=NOC(=O)/C1=C/c1ccc(-c2ccc(Cl)cc2)o1`, the inhibition is 13%.

In the case of `CC1=NN(c2ccc(Cl)c(C(=O)O)c2)C(=O)/C1=C\c1ccc(-c2ccc(C(=O)O)cc2)o1`, the inhibition is 20.6%.

The values above are taken from PubChem BioAssay AID624330 (Southern Research Specialized Biocontainment Screening …, 2012).
